# In PubChem BioAssay (NCATS):
# Results filed as inconclusive are left out. Where a call stands in place of a potency, no number is given. Activity calls are given as the source filed them. The call rests on the fitted dose curve; in most records, active means well fitted cell-killing curve with a large enough effect; inconclusive means small, poorly fitted or top-dose-only effect; inactive means no such curve, though single readings can be large or run the other way.
# What was measured:
# [1] = qHTS of pediatric cancer cell lines to identify multiple opportunities for drug repurposing: Primary screen for Rh30 cells (AID 1347107); conditions: Rh30 rhabdomyosarcoma viability, CellTiter-Glo luminescence, 48 h; series mostly up to 46 µM; further: nearly all actives have a fitted effect of over 75% in size
# Method in brief: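 Cells (500-1,000/well) rested 5 h, then received compounds for 48 h; metabolically active cells were measured by CellTiter-Glo luminescence. Final concentrations spanned up to 46 µM (MIPE, 11-point) or 0.59 nM-46 µM (NPC, 8-point) in primary screens, 11-point in follow-ups.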
# [2] = qHTS of pediatric cancer cell lines to identify multiple opportunities for drug repurposing: Primary screen for Rh41 cells (AID 1347108); conditions: Rh41 rhabdomyosarcoma viability, CellTiter-Glo luminescence, 48 h; series mostly up to 46 µM;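 further: luminescence drop marks cytotoxic hits; nearly all actives have a fitted effect of over 70% in size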
# Method in brief: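 Following a 5-hour attachment period, cells at 500-1,000/well received compounds and were cultured for 48 hours. CellTiter-Glo was added and luminescence read to estimate viable, metabolically active cells.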
SMILES,Potency [1],Potency [2]
Cc1nc2n(c(=O)c1CCN1CCC(c3noc4cc(F)ccc34)CC1)CCC[C@H]2O,inactive,inactive
CCCCC1=NC2(CCCC2)C(=O)N1Cc1ccc(-c2ccccc2-c2nn[nH]n2)cc1,inactive,inactive
O=C(COc1ccc(Cl)cc1)N1CCN(Cc2ccc3c(c2)OCO3)CC1,inactive,inactive
COc1cc2c(cc1OC)[C@@H]1CC(=O)[C@@H](CC(C)C)CN1CC2,inactive,inactive
NC(=O)c1cc[n+](CC2=C(C(=O)[O-])N3C(=O)[C@@H](NC(=O)Cc4cccs4)[C@H]3SC2)cc1,inactive,inactive
CN1CCC[C@@H]1c1cccnc1,inactive,inactive
Cc1c(C)n(Cc2ccccc2)c2ccc(C(=O)OCCN(C)C)cc12,inactive,inactive
C#C[C@]1(OC(C)=O)CC[C@H]2[C@@H]3CCC4=C[C@@H](OC(C)=O)CC[C@@H]4[C@H]3CC[C@@]21C,inactive,inactive
Cc1cccc(C)c1NC(=O)CN1CCN(CCCC(c2ccc(F)cc2)c2ccc(F)cc2)CC1,inactive,inactive
C#C[C@]1(O)CC[C@H]2[C@@H]3CCc4cc(OC5CCCC5)ccc4[C@H]3CC[C@@]21C,inactive,inactive
CC1(C)O[C@@H]2[C@@H](CO[C@@]3(COS(N)(=O)=O)OC(C)(C)O[C@@H]23)O1,inactive,inactive
CC1(C)OC[C@@H](COC(=O)CCc2ccc(OC[C@@H](O)CNCCNC(=O)N3CCOCC3)cc2)O1,inactive,inactive
Nc1ccc(C(=O)O)cc1,inactive,inactive
O=C1OC2(c3ccc(O)cc3Oc3cc(O)ccc32)c2ccccc21,inactive,inactive
